The test system of test [1] is PRMT1 (protein arginine N-methyltransferase 1). As to the kind of experiment: PRMT1 binders on small-molecule microarrays, primary screen, biochemical, small-molecule microarray, 635 nm fluorescence (AID 1088).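 Also: binding of Prmt1 protein to compounds spotted on small-molecule microarray slides.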 The following applies: small-molecule microarray binding, higher = more signal.
A short description of test [2]: yeast growth modulation, basal conditions, primary screen, YJM789 clinical isolate, OD600, 24 h (AID 1089).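 Also: growth of clinical yeast isolate S. cerevisiae YJM 789 seeded 1000 cells per well; test concentration not given here.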 The following applies: S. cerevisiae YJM789 growth, higher = more signal, called active from +8 up or from −8 down.
Test [3] in a line: fission yeast growth modulation, primary screen, strain 972, OD600, 24 h, no modulator (AID 1090).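 Also: basal condition with compound alone and no growth modifier present; test concentration not given here.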 The following applies: S. pombe 972 growth, higher = more signal, called active from +8 up or from −8 down.
The nature of test [4]: S. cerevisiae growth modulation with rapamycin, primary screen, strain BY4716, OD600, 96 h (AID 1091). Also: test concentration not given here. To be noted: higher = more signal, called active from +8 up or from −8 down.
For test [5], the target named is Torsin-1A-interacting protein 2 (Homo sapiens) (UniProt Q8NFQ8). The test can be described thus: LULL1 binders on small-molecule microarray, primary screen, cell lysate, human LULL1 lysate, 635/667 nm fluorescence (AID 1092).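 Also: probe is lysate of COS7 cells overexpressing human LULL1; score merges per-feature 667 nm fluorescence with signal-to-noise.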 The following applies: hLULL1 lysate binding, 635 nm fluorescence, higher = more signal.
The nature of test [6]: E. coli growth modulation, two-sided OD650, primary screen, E. coli filamentation project, strain DRC41, 24 h (AID 1093).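 Also: MC1000 strain lacking acrAB efflux and sulA so SOS filamentation is blocked; test concentration not given here.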 To be noted: OD650, 24 h, higher = more signal, called active from +8 up or from −8 down.
Test [7] is described as follows: small-molecule microarray binders of probe aLefty2, primary screen, biochemical, biotinylated probe, 635/667 nm fluorescence (AID 1094).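 Also: score merges spot fluorescence near 667 nm with spot signal-to-noise ratio.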 To be noted: higher = more signal.
Test [8] concerns Noggin (protein binding on small-molecule microarray). The test can be described thus: Noggin binders on small-molecule microarray, primary screen, biochemical, 635/667 nm fluorescence (AID 1095).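 Also: score merges 667 nm feature fluorescence with signal to noise over triplicate slides.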 The following applies: 635 nm fluorescence, higher = more signal.
The target of test [9] is Neurogenic locus notch homolog protein 3 (Homo sapiens) (UniProt Q9UM47). The test can be described thus: NOTCH3 binders on small-molecule microarray, primary screen, biochemical, 635/667 nm fluorescence (AID 1096). The following applies: NOTCH3 binding, 635 nm fluorescence, higher = more signal.
Test [10] can be described thus: small-molecule microarray binders of probe aEGFR, primary screen, biochemical, biotinylated probe, 635/667 nm fluorescence (AID 1097).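 Also: probe is a biotinylated anti-EGFR antibody binding compounds printed on slides; score combines fluorescence near 667 nm and signal to noise of each spot.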 To be noted: higher = more signal.
Test [11] deals with Plasmodium falciparum Sir2 (PF13_0152, Sir2A). As to the kind of experiment: pfSir2 binders on small-molecule microarrays, primary screen, biochemical, small-molecule microarray, 635 nm fluorescence (AID 1098).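 Also: score merges spot fluorescence intensity with its signal-to-noise ratio.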 The following applies: small-molecule microarray binding, fluorescence 635 nm; higher = more signal.
Test [12] in a line: small-molecule microarray binders of probe aDKK1, primary screen, biochemical, biotinylated probe, 635/667 nm fluorescence (AID 1099).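 Also: score merges 667nm spot fluorescence with signal to noise across triplicate slides; reference of the scale not given here.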 The following applies: higher = more signal.
Test [13] can be described thus: small-molecule microarray binders of probe aCHRDL2, primary screen, biochemical, biotinylated probe, 635/667 nm fluorescence (AID 1100). To be noted: higher = more signal.
Test [14] can be described thus: splicing luciferase reporter signal modulators, primary screen, spliceosome inhibition project, cell-based, HEK293, splice +/- reporter (AID 1101).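 Also: HEK293 cells carrying a splicing-competent luciferase reporter gene; test concentration not given here.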 The following applies: luminescence, 24 h, higher = more signal, called active from +8 up or from −8 down. (In general: In a reporter assay the amount or activity of a reporter protein is the signal.)
The target in test [15] is Fibroblast growth factor 10 (Homo sapiens) (UniProt O15520). As to the kind of experiment: FGF10 binders on small-molecule microarrays, primary screen, biochemical, small-molecule microarray, 635 nm fluorescence (AID 1102). To be noted: FGF10 binding, fluorescence 635 nm, higher = more signal.
In test [16] the test system is glycogen synthase kinase-3 (GSK3A per assay name; protocol says GSK3B). As to the kind of experiment: GSK3 binders on small-molecule microarrays, primary screen, biochemical, small-molecule microarray, 635 nm fluorescence, GSK3A (AID 1103). Also: the record names both GSK3A and GSK3B. To be noted: small-molecule microarray binding, fluorescence 635 nm; higher = more signal.
Test [17] addresses Epidermal growth factor receptor (Homo sapiens) (UniProt P00533). As to the kind of experiment: EGFR binders on small-molecule microarrays, primary screen, biochemical, small-molecule microarray, 635 nm fluorescence (AID 1104).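 Also: score merges 667 nm emission intensity with spot signal to noise over triplicate slides.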 To be noted: EGFR binding, higher = more signal.
Test [18] concerns the target Follistatin-related protein 3 (Homo sapiens) (UniProt O95633). The test can be described thus: FSTL3 binders on small-molecule microarrays, primary screen, biochemical, small-molecule microarray, 635 nm fluorescence (AID 1105).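 Also: score merges emission near 667 nm and signal to noise per printed spot across three slides.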 The following applies: FSTL3 binding, higher = more signal.
Test [19] concerns the target Dickkopf-related protein 1 (Homo sapiens) (UniProt O94907). As to the kind of experiment: DKK1 binders on small-molecule microarrays, primary screen, biochemical, small-molecule microarray, 635 nm fluorescence scan (AID 1106).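 Also: score merges emission near 667 nm with signal to noise over three replicate slides.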 To be noted: DKK1 binding, higher = more signal.
The subject of test [20] is Inhibin beta A chain (activin A). The test can be described thus: INHBA (activin A) binders on microarrays, primary screen, biochemical, small-molecule microarray, 635 nm fluorescence scan (AID 1107).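 Also: mouse activin A protein probed at 4.33 µg/mL on printed slides; score merges bound-protein fluorescence near 667 nm with spot signal-to-noise.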 To be noted: small-molecule microarray binding, higher = more signal.

The values below come from PubChem BioAssay.

Calls of active or inactive are those of the source.

Neurogenic locus notch homolog protein 3 (Homo sapiens), sequence (Q9UM47 whole entry, looked up): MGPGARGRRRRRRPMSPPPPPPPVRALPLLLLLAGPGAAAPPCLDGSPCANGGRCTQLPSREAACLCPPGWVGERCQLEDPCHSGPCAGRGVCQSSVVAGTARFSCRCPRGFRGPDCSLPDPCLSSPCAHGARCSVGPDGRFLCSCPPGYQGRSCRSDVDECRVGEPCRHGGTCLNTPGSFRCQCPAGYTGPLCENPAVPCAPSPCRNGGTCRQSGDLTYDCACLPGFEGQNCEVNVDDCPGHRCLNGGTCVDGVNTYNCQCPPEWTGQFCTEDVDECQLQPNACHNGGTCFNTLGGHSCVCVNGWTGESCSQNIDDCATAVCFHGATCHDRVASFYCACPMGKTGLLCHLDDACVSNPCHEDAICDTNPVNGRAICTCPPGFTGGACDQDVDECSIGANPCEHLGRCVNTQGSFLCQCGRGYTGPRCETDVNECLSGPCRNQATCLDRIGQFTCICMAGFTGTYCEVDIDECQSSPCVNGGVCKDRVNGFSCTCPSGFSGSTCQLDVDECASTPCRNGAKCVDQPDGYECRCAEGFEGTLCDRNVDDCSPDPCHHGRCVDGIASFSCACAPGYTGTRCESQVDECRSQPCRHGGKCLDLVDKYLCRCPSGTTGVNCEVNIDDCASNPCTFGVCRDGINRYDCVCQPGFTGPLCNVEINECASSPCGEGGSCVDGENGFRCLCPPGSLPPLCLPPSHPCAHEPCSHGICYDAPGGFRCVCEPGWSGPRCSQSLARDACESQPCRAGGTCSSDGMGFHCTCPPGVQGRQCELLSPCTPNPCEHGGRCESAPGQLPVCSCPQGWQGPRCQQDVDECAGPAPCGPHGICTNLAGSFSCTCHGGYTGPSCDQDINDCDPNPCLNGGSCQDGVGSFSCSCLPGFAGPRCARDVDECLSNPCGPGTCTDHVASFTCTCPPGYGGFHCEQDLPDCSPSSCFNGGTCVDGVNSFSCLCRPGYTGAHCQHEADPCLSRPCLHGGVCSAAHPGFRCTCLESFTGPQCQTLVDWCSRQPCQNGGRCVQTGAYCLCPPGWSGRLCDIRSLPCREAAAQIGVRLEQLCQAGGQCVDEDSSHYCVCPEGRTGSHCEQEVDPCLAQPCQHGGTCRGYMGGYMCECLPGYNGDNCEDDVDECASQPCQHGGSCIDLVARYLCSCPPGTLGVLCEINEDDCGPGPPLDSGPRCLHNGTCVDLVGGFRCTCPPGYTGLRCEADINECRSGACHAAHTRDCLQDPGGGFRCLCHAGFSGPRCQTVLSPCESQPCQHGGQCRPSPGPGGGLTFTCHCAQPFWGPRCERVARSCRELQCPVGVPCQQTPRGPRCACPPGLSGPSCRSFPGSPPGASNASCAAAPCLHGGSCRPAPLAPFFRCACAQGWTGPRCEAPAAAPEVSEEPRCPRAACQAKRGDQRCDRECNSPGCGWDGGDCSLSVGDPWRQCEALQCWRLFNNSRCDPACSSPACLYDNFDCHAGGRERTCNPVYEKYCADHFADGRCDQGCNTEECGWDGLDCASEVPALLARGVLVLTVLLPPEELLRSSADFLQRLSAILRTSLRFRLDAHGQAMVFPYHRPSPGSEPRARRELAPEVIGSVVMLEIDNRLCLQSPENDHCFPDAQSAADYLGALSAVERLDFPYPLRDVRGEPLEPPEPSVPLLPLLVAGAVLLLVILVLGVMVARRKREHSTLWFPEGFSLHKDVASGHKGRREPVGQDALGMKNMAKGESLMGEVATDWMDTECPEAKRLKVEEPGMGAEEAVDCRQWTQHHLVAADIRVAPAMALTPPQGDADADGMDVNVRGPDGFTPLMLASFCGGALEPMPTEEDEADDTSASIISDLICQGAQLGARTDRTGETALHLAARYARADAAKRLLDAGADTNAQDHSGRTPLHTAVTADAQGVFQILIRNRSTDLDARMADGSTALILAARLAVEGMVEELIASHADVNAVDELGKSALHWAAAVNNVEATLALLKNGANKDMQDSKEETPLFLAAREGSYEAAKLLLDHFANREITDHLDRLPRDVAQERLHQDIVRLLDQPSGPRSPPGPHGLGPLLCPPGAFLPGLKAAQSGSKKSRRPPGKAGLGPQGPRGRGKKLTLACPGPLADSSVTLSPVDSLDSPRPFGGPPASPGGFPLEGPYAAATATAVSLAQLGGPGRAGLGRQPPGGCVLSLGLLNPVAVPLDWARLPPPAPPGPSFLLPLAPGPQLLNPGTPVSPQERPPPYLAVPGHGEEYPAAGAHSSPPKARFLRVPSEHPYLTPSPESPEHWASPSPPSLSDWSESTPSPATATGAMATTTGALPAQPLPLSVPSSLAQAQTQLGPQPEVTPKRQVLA
Epidermal growth factor receptor (Homo sapiens), sequence (P00533 whole entry, looked up): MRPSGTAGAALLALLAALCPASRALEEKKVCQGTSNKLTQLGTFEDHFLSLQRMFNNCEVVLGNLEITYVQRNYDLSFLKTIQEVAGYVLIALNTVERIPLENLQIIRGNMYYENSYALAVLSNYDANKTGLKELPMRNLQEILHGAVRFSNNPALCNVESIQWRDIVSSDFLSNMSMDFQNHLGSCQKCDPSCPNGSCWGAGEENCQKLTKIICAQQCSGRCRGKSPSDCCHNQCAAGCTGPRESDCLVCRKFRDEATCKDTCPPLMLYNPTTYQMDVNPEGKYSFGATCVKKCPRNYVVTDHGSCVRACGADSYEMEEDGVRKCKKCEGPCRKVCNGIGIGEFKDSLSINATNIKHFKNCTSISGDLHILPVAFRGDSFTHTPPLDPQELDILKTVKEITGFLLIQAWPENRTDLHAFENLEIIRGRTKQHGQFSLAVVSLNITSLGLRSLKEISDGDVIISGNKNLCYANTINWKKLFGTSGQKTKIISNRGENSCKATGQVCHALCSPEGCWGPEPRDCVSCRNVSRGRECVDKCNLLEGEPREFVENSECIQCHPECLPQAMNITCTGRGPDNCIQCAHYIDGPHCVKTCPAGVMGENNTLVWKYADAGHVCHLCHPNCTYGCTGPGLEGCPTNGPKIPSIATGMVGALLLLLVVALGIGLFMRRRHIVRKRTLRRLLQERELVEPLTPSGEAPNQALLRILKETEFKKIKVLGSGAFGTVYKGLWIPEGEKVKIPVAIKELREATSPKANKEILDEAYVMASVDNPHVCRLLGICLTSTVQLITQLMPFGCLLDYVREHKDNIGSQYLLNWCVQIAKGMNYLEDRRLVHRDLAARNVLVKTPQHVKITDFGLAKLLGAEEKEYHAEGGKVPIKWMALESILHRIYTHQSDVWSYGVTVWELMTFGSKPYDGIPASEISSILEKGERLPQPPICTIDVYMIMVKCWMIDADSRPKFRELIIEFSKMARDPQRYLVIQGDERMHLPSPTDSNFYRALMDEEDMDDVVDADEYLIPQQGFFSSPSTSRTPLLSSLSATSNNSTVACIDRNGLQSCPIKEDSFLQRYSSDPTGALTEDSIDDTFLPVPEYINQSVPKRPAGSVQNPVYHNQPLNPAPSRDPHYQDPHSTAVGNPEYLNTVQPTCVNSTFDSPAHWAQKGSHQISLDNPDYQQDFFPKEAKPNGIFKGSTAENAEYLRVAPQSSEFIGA
Torsin-1A-interacting protein 2 (Homo sapiens), sequence (Q8NFQ8 whole entry, looked up): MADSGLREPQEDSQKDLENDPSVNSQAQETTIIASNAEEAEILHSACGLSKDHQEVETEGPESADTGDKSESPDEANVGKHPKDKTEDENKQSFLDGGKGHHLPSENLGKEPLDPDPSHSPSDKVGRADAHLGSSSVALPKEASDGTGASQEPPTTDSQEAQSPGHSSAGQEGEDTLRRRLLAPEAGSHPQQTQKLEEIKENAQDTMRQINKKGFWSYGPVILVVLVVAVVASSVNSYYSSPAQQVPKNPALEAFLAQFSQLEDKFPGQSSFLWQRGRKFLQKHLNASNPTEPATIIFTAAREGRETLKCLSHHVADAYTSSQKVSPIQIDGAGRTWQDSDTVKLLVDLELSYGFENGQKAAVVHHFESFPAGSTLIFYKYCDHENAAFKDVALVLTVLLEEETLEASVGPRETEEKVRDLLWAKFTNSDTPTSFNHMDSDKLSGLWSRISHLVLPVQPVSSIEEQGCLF
Fibroblast growth factor 10 (Homo sapiens), sequence (O15520 whole entry, looked up): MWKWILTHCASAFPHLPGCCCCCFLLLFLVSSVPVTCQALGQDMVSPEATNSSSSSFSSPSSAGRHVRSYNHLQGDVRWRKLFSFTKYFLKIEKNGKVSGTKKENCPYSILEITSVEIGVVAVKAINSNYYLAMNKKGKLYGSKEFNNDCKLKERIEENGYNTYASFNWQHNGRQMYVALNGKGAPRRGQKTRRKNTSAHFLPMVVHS
Follistatin-related protein 3 (Homo sapiens), sequence (O95633 whole entry, looked up): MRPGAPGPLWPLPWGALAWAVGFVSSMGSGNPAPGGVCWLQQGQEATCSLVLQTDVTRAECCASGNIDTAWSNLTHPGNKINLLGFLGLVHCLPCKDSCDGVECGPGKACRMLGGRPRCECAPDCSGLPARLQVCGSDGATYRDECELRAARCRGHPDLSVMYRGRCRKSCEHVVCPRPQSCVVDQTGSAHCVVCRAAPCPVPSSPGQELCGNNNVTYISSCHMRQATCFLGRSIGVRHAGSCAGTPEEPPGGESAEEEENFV
Dickkopf-related protein 1 (Homo sapiens), sequence (O94907 whole entry, looked up): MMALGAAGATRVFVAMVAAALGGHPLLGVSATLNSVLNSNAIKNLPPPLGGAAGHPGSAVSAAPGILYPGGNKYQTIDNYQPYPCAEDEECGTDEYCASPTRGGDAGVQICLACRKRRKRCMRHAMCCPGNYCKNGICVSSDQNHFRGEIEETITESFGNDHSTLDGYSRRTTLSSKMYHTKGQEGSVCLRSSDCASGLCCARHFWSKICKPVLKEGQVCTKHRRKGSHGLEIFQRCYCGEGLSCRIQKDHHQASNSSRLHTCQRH

For `CCOC(=O)[C@H](Cc1ccccc1)NC(=O)CCC1CC(OC(=O)NCc2cccc3ccccc23)CC2(CCCC(COC(=O)NCC(c3ccccc3)c3ccccc3)O2)O1` (stereo not given in full), the composite z-score is 1.5 in test [1]; 1.17 in [5]; -0.147 in test [7]; 0.504 in test [8]; 0.851 in test [9]; 0.0117 in test [10]. The composite z-score is 0.812 in test [11]; 0.127 in test [12]; -0.464 in test [13]; 0.684 in test [15]; 0.588 in test [16]; 0.356 in [17]. For the same compound, the values for the composite z-score in test [18], in [19] and in test [20] were 0.501, 0.37 and 0.0413, respectively. Moreover, the z-score in test [2] is -0.803 (inactive); in test [3], -0.463 (inactive); in test [4], -1.07 (inactive); in [6], -1.09 (inactive); in test [14], -1.21 (inactive).
For the compound `COCOc1ccc(Br)cc1C(=O)[C@@H]1O[C@H]1c1cccc(OC)c1`, the composite z-score in test [1] is -0.0021; in test [5] it was 0.497; in test [7], -0.142; in test [8], 0.455; in test [9] it was 0.257; in [10], -0.112. Also, the composite z-score was 0.82 in test [11]; -0.0616 in test [12]; -0.0631 in test [13]; 0.152 in test [15]; 0.117 in [16]; 0.284 in [17]. Besides, the composite z-score in test [18] was determined as 0.16; in test [19], 0.219; in [20] it was 0.849. Also, the z-score is -1.33 (inactive) in test [2]; -6.67 (inactive) in test [3]; -0.822 (inactive) in [4]; 1.58 (inactive) in [6]; -0.455 (inactive) in test [14].
Consider `CC[C@@H](c1ccccc1)n1c(=O)n2n(c1=O)[C@H]1[C@H](O)[C@@H]3O[C@@H]3C(=NOC[C@@H](O)COCc3ccco3)[C@H]1CC2`, for which the composite z-score in test [1] is -0.862; in test [5], -1.1; in [7] it was -0.215; in [8], 0.0447; in [9], -0.979; in [10], -0.185. Also, the composite z-score in test [11] is 1.27; in test [12], -0.455; in test [13], -0.773; in [15], 0.145; in [16], -0.693; in test [17], -0.264. Moreover, the results for the composite z-score in test [18], in [19] and in test [20] were -0.378, 0.239 and 1.09, respectively. Moreover, the z-score was -0.697 (inactive) in [2]; -0.552 (inactive) in test [3]; -0.624 (inactive) in test [4]; 0.568 (inactive) in [6]; 3.16 (inactive) in test [14].
Regarding `COC(=O)[C@@H]1CC[C@H](C)[C@@H](c2ccc(C)cc2)N1C(=O)c1ccc(C=NO[C@H](C)c2cn([C@@H]3COC[C@H]3O)nn2)cc1`, the composite z-score in test [1] was 1.12; in test [5], 2.06; in [7] it was -0.138; in [8], 0.258; in [9] it was 1.09; in test [10] it was 0.212. Also, the composite z-score in test [11] is 0.266; in test [12], -0.132; in [13], -0.369; in [15], 0.718; in [16], 0.891; in test [17], 0.67. Further, the results for the composite z-score in test [18], in test [19] and in test [20] were 0.66, 0.831 and -1.14, respectively. Also, the z-score is 0.524 (inactive) in test [2]; -0.0358 (inactive) in test [3]; 0.726 (inactive) in [4]; 1.67 (inactive) in [6]; 0.0134 (inactive) in test [14].
For `CC(CCN1CCCCc2nc(C)c(C)cc21)=NOC[C@@H](O)COCc1ccco1`, the composite z-score is 1.3 in [1]; -0.58 in test [5]; -0.0042 in test [7]; 1.21 in [8]; 0.876 in test [9]; 0.592 in [10]. For the same compound, the composite z-score in test [11] was 1.19; in test [12], -0.286; in test [13] it was -1.58; in test [15] it was 1.26; in [16] it was 1.34; in [17], 1.74. Further, the composite z-score in test [18] stood at 1.52; in test [19], 2; in [20], 1.79. Also, the z-score in test [2] is -1.35 (inactive); in test [3], 0.527 (inactive); in test [4], -0.119 (inactive); in test [6] it was 0.742 (inactive); in [14], 0.44 (inactive).
